Among the test systems are SK-MEL-2 melanoma; EKVX NSCLC; SN12C renal; UO-31 renal; TK-10 renal; ACHN renal; CAKI-1 renal; A498 renal; CCRF-CEM leukemia; MOLT-4 leukemia; SR leukemia; RPMI-8226 leukemia; OVCAR-8 ovarian; OVCAR-5 ovarian; OVCAR-4 ovarian; SK-OV-3 ovarian; IGROV1 ovarian; OVCAR-3 ovarian; HS 578T breast; NCI/ADR-RES ovarian.
Holding throughout (test): NCI-60 one-dose screen, 48 h (100 = growth as untreated, 0 = no growth, -100 = all killed)
Common to all, as to conditions: 10 µM unless noted

This is part of a sample that, as a whole, favours compounds with a hit. Of some 83,000 tested, about 20% had one in any assay.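 Single-concentration screen, 48 h exposure, 96-well plates. Endpoint: percent growth. Below 10 = active.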 Values without a mark were called inactive. Activity calls are given as the source filed them.

Regarding `Cn1c(=O)c2nc(/C=C/c3ccccc3)c(=O)[nH]c2n(C)c1=S`, the growth is 109% with SK-MEL-2 melanoma; 101% in the experiment with EKVX NSCLC; 104% in the experiment with SN12C renal; 86.9% with UO-31 renal; 115% with TK-10 renal; 105% in the experiment with ACHN renal. Further, the growth with CAKI-1 renal is 92.1%; in the experiment on A498 renal, 97.8%; in the experiment with CCRF-CEM leukemia, 101%; in the experiment with MOLT-4 leukemia, 103%; with SR leukemia it was 111%; with RPMI-8226 leukemia it was 110%. The growth was 105% with OVCAR-8 ovarian; 110% with OVCAR-5 ovarian; 107% in the experiment with OVCAR-4 ovarian; 118% in the experiment with SK-OV-3 ovarian; 107% with IGROV1 ovarian; 116% in the experiment on OVCAR-3 ovarian. Besides, the growth with HS 578T breast is 107%; in the experiment with NCI/ADR-RES ovarian it was 106%.
Take `Cc1cn(-c2cc(NC(=O)c3cncc(C#Cc4cnc(N)c5ncccc45)c3)cc(C(F)(F)F)c2)cn1`: the growth with SK-MEL-2 melanoma was 6.39% (active); with EKVX NSCLC, 85.1%; in the experiment with SN12C renal it was 58.3%; in the experiment with UO-31 renal it was 25.4%; in the experiment with TK-10 renal, 90.3%; in the experiment with ACHN renal it was 73.4%. Moreover, the growth in the experiment on CAKI-1 renal is 92%; in the experiment with A498 renal, 60.7%; in the experiment on CCRF-CEM leukemia it was 32.5%; with MOLT-4 leukemia it was 34.7%; with SR leukemia it was 62.7%; in the experiment with RPMI-8226 leukemia, 50.9%. Moreover, the growth with OVCAR-8 ovarian was 64.5%; with OVCAR-5 ovarian, 60.3%; in the experiment on OVCAR-4 ovarian, 76.3%; with SK-OV-3 ovarian, 106%; in the experiment on IGROV1 ovarian it was 62.3%; in the experiment on OVCAR-3 ovarian, 92.1%. Further, the growth is 60.1% in the experiment on HS 578T breast and 86.9% in the experiment with NCI/ADR-RES ovarian.
For the compound `S=c1sc2c(Cl)nc(-c3cccnc3)nc2n1-c1ccccc1`, the growth was 21.6% with SK-MEL-2 melanoma; 89.6% in the experiment on EKVX NSCLC; 2% (active) with SN12C renal; -85.6% (active) with UO-31 renal; 90.2% in the experiment with TK-10 renal; -6.92% (active) with ACHN renal. The growth with CAKI-1 renal was 73.9%; with A498 renal, 92%; in the experiment with CCRF-CEM leukemia it was -31.7% (active); in the experiment with MOLT-4 leukemia, -41.5% (active); with SR leukemia, -27.2% (active); in the experiment on RPMI-8226 leukemia, -3.47% (active). For the same compound, the growth in the experiment with OVCAR-8 ovarian was 18%; in the experiment on OVCAR-5 ovarian, 125%; in the experiment with OVCAR-4 ovarian, 70.6%; with SK-OV-3 ovarian, 87.9%; with IGROV1 ovarian, -60.2% (active); with OVCAR-3 ovarian it was 52.2%. Also, the figures for the growth in the experiment with HS 578T breast and in the experiment with NCI/ADR-RES ovarian were 55.9% and 60.2%, respectively.
On to `CC(=O)/C(=C\c1c(-c2ccccc2)[nH]c2ccccc12)S(C)(=O)=O`, for which the growth is 59.9% with SK-MEL-2 melanoma; 50.4% with EKVX NSCLC; 33.4% in the experiment with SN12C renal; 51% in the experiment with UO-31 renal; 42.7% in the experiment on TK-10 renal; 50.2% in the experiment on ACHN renal. The growth in the experiment on CAKI-1 renal is 45.6%; in the experiment with A498 renal it was 31.9%; in the experiment on CCRF-CEM leukemia, 1.75% (active); in the experiment on MOLT-4 leukemia it was -13.5% (active); in the experiment on SR leukemia, -25.2% (active); in the experiment on RPMI-8226 leukemia it was -32.2% (active). Also, the growth with OVCAR-8 ovarian was 40.9%; with OVCAR-5 ovarian it was 78.3%; with OVCAR-4 ovarian, -29.6% (active); in the experiment on SK-OV-3 ovarian, 35.9%; with IGROV1 ovarian it was 54.1%; in the experiment on OVCAR-3 ovarian it was -54.6% (active). The growth in the experiment with HS 578T breast was 3.31% (active); in the experiment on NCI/ADR-RES ovarian, -19.5% (active).
In the case of `COc1ccc(-c2cc(-c3ccc(Cl)cc3)c(C#N)c(=O)n2Cc2ccc(C(=O)Nc3ccccc3N)cc2)cc1`, the growth in the experiment with SK-MEL-2 melanoma was 79.3%; in the experiment on EKVX NSCLC it was 82.1%; with SN12C renal it was 79.1%; with UO-31 renal, 40.5%; in the experiment on TK-10 renal, 140%; with ACHN renal it was 96.5%. The growth with CAKI-1 renal is 55.8%; in the experiment with A498 renal, 84%; with CCRF-CEM leukemia, 42.6%; in the experiment with MOLT-4 leukemia it was 66.2%; with SR leukemia it was 40.9%; with RPMI-8226 leukemia it was 57.1%. In addition, the growth in the experiment with OVCAR-8 ovarian is 92.8%; in the experiment with OVCAR-5 ovarian, 96.7%; in the experiment on OVCAR-4 ovarian, 76.3%; with SK-OV-3 ovarian it was 92.6%; in the experiment with IGROV1 ovarian, 78.3%; with OVCAR-3 ovarian it was 42.6%. The values for the growth with HS 578T breast and in the experiment with NCI/ADR-RES ovarian were 46.2% and 71.2%, respectively.
`Cc1ccc2c(Cn3cc(CSc4nc5ccccc5o4)nn3)cc(=O)oc2c1`: the growth was 106% in the experiment with SK-MEL-2 melanoma; 92.1% in the experiment on EKVX NSCLC; 102% in the experiment on SN12C renal; 91.1% with UO-31 renal; 122% in the experiment on TK-10 renal; 103% with ACHN renal. Besides, the growth with CAKI-1 renal was 100%; in the experiment with A498 renal, 90%; in the experiment on CCRF-CEM leukemia it was 93.4%; with MOLT-4 leukemia it was 108%; in the experiment on SR leukemia, 99.6%; in the experiment with RPMI-8226 leukemia, 100%. For the same compound, the growth with OVCAR-8 ovarian is 97.4%; with OVCAR-5 ovarian it was 116%; in the experiment with OVCAR-4 ovarian it was 107%; in the experiment with SK-OV-3 ovarian it was 81%; in the experiment with IGROV1 ovarian, 107%; with OVCAR-3 ovarian, 115%. The growth in the experiment on HS 578T breast was 107%; in the experiment with NCI/ADR-RES ovarian, 99.3%.
As to `COc1c(C(=O)Nc2ccc(C)c(Br)c2)ccc2ccccc12`, the growth was 102% in the experiment with SK-MEL-2 melanoma; 66.3% in the experiment on EKVX NSCLC; 96.8% in the experiment on SN12C renal; 85.5% in the experiment with UO-31 renal; 103% with TK-10 renal; 104% with ACHN renal. Also, the growth is 71.9% in the experiment on CAKI-1 renal; 91.2% with A498 renal; 91.3% with CCRF-CEM leukemia; 73.7% in the experiment with MOLT-4 leukemia; 54.3% in the experiment with SR leukemia; 95.7% with RPMI-8226 leukemia. Further, the growth is 99.3% in the experiment on OVCAR-8 ovarian; 92.2% in the experiment with OVCAR-5 ovarian; 82.9% in the experiment with OVCAR-4 ovarian; 97.9% in the experiment on SK-OV-3 ovarian; 94.3% with IGROV1 ovarian; 107% in the experiment on OVCAR-3 ovarian. The growth in the experiment on HS 578T breast was 85.5%; in the experiment on NCI/ADR-RES ovarian, 84.6%.

The values above are taken from PubChem BioAssay (NCI).
